# IL-1B inflam inh – inflammasome signaling inhibition, IL-1 beta readout. THP-1 LPS/ATP IL-1B secretion, AlphaLISA, 16 h; hits give low values. activity change, % at 57.5 µM. 360,000 compounds, 4.7% hits; in the data active = activity change below about -50%; inconclusive = mostly about -30% to -49%
#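 THP-1 cells pretreated 1 hr with compounds (up to 57.5 uM final), then stimulated with LPS (250 ng/mL final) plus ATP (1.25 mM final); secreted IL-1B measured by AlphaLISA after 16 hr, decreased signal indicating inhibition.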
# HT1080NT lethal – kills 2HG-producing HT-1080-NT fibrosarcoma cells. HT-1080-NT fibrosarcoma viability, CellTiter-Glo ATP luminescence, 48 h. Potency, µM (series often up to 46.1 µM), for inactives: at the highest dose activity, negative = less viability, actives largely listed as cytotoxic. 360,000 compounds, 1.6% hits;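 also: NT is the 2HG producing partner of a matched IDH1 knockdown line; potency is read from the fitted curve at half-maximal effect; 0% = DMSO-treated cells and -100% = media-only wells without cells; nearly all actives have a fitted effect of over 55% in size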
#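 750 cells/well, RPMI + 5% FBS; 2 h settle, compound pin-transfer, 48 h at 37 degrees C. CellTiter-Glo 10 min RT, luminescence. Normalized to DMSO and media-only wells.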
# HT1080 IDH1KD tx – HT-1080 IDH1 knockdown cell toxicity (counter line) | HT-1080 IDH1 knockdown viability, ATP luminescence, 48 h | Potency, µM (series often up to 46.1 µM), for the others: top-dose activity, negative = toxicity, hits mostly cytotoxic | 360,000 compounds, 2% hits | AID 686971;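 also: potency is read from the fitted curve at half-maximal effect; 0% = DMSO wells and -100% = cell-free medium wells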
#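 Using the IDH1-knockdown HT-1080 line run in the same batch and compound series as the NT line, viability after 48 h at 37 °C was determined by CellTiter-Glo luminescence and expressed as % activity.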
# TDP1 cell CPT – DT40-hTDP1 cell growth loss with CPT; chicken DT40 Tdp1-/-;hTDP1 cells + 20 nM CPT, ATP luminescence, 48 h; Potency, µM (titrated, usually from 46.2 µM), inactives show top-dose activity change, negative = growth inhibition, hits mostly inhibitors; 420,000 compounds, 12% hits; AID 686979; also: potency is read from the fitted curve at half-maximal effect; nearly all actives have a fitted effect of over 55% in size
#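 Chicken DT40 Tdp1-/- cells stably complemented with human TDP1 were seeded at 400 cells/well in medium containing 20 nM camptothecin, exposed to pin-transferred compounds, and grown at 37 °C for at least 48 hr. Viability was read as ATP luminescence.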
# TDP1 cell noCPT – qHTS for Inhibitors of human tyrosyl-DNA phosphodiesterase 1 (TDP1): qHTS in cells in absence of CPT | DT40 Tdp1-/- hTDP1 cells, no CPT, ATP luminescence, 48 h | Potency, µM (top dose mostly 46.2 µM), without a hit: at the top dose activity change, negative = growth inhibition, hits mostly inhibitors | 420,000 compounds, 15% hits; also: potency is read from the fitted curve at half-maximal effect; nearly all actives have a fitted effect of over 55% in size
#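 Cells were dispensed at 400 per well, compounds added by pin tool, plates incubated ≥48 hr at 37 °C, then CellTiter-Glo added for 30 min at room temperature before luminescence reading. Line: DT40 Tdp1-/- complemented with hTDP1; camptothecin omitted.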
# * = called active by the depositor; ? = inconclusive; / = no result given; ! = not active in a repeat; [ ] = another dose, or the depositor's remark. An excerpt weighted towards active compounds, which were near 19% of everything screened. Unless noted, calls follow the shape of the dose curve; as a rule, active = well fitted curve in the direction sought with a large enough effect; inconclusive = small, poorly fitted or top-dose-only effect, or another doubt; inactive = no such curve, though single readings can be large; an effect the other way counts as inactive or inconclusive. Unless noted, % is scaled to controls: 0 for no effect and ±100 for the full control effect.
SMILES,IL-1B inflam inh,HT1080NT lethal,HT1080 IDH1KD tx,TDP1 cell CPT,TDP1 cell noCPT
COc1cccc(/C=C/c2nc(S(=O)(=O)c3ccccc3)c(N3CCC(C(N)=O)CC3)o2)c1,-15,1%,2%,?,?
O=C(Nc1cccnc1)c1ccc(Cl)c(S(=O)(=O)N2CCCCCC2)c1,-21,?,?,?,?
Cc1ccc(O)c(CN2CCC3CCC(C3)C2)c1 (configuration not stated),-12,7%,9%,-2%,-4%
CCCNC(=O)N1[C@H]2CC[C@@H]1C(C(=O)OC)=C(c1ccc(-c3ccccc3)c(F)c1)C2,?,-13%,-6%,9.2µM*,7.3µM*
O=C(Nc1ccc(F)c([N+](=O)[O-])c1)c1cccn(Cc2ccccc2)c1=O,/,/,/,-25%,?
C/C(=N\NC(N)=S)C12CC3CC(CC(C3)C1)C2,?,5µM*,6.3µM*,23µM*,15µM*
CCOC(=O)c1c(N)n(CCN2CCCCC2)c2nc3ccccc3nc12,-83*,-2%,-6%,-17%,-27%
CCOCCOC(C)=O,/,/,/,6%[92.5 µM],0%[92.5 µM]
COC(=O)C1=C(c2ccc(-c3ccccc3)c(F)c2)C[C@@H]2CC[C@H]1N2C(=O)NCc1ccco1,-16,-24%,-11%,7.3µM*,6.5µM*
COc1nnc(-c2ccc(N3CCCCC3)c(NC(=O)c3ccccc3)c2)c2ccccc12,/,/,/,?,15µM*
CCCCC[C@@H]1CCCCC[C@@H](O)C[C@H](O)[C@H](O)/C=C/C(=O)O1,13,1%,8%,?,?
CC(=NCc1ccc2c(c1)OCO2)c1c(O)n(-c2ccc(C)cc2)c(=O)[nH]c1=O,-3,-7%,-15%,-4%,-8%
c1cncc([C@H]2CCCCN2)c1,/,/,/,2%,-14%
C[C@]12CC[C@@H]3c4ccc(O)cc4C[C@@H](CCCCCCCCCS(=O)CCCC(F)(F)C(F)(F)F)[C@H]3[C@@H]1CC[C@@H]2O (some centres not stated),/,/,/,-40%,?
C[N+]1(C)CCCCC1COC(=O)C(O)(c1ccccc1)c1ccccc1 (configuration not stated),/,/,/,-3%,-2%
CCCCCn1c(=O)c(C(=O)NCc2ccncc2)c(O)c2ccccc21,92,-19%,-29%,?,?
Cc1nnc2n1-c1sc(Br)cc1C(c1ccccc1Cl)=NC2,/,/,/,-18%,?
CN1CCN(c2ncc3ncc(=O)n(C)c3n2)CC1,/,/,/,-9%,23%
Cc1cc(C(=O)CS(=O)c2ccc(F)cc2)cc(C)c1OC(=O)N(C)C (configuration not stated),13,1%,0%,?,?
CCOC(=O)C1(c2ccccc2)CCN(CC(=O)c2ccc(NC(C)=O)cc2)CC1,11,-5%,-4%,?,?
C#CCN(C[C@@H]1[C@@H](OC(=O)Nc2c(C)noc2C)[C@@H](OC(=O)Nc2c(C)noc2C)Cn2c(=O)n(CCCCCC)c(=O)n21)S(=O)(=O)c1ccc(C)cc1,-59*,-13%,-10%,18µM*,21µM*
CCCCOc1ccc(CN2C(=O)C(=O)c3cc(C)ccc32)cc1OC,/,/,/,1µM*,0.73µM*
O=C(c1ccccc1F)c1cn(CC(=O)N2CCCC2)c2ccccc12,6,-5%,0%,?,16µM*
O=C(c1cc(-c2ccccc2)nc2ccccc12)N1CCC2(CC1)OCCO2,-3,3%,-7%,?,?
O=C(CCCC1=NS(=O)(=O)c2ccccc2N1)N1CCC2(CC1)OCCO2,38,2%,1%,-19%,-8%
SMILES,IL-1B inflam inh,HT1080NT lethal,HT1080 IDH1KD tx,TDP1 cell CPT,TDP1 cell noCPT
O=C1c2ccccc2-c2cccc3cccc1c23,-17,17%,1%,21µM*!,18µM*!
COC(=O)C1=C(C)NC(C)=C(C(=O)O[C@H]2CCN(Cc3ccccc3)C2)[C@H]1c1cccc([N+](=O)[O-])c1,/,/,/,?,24µM*
COc1cccc(C(c2nnnn2-c2ccc3c(c2)OCCO3)N2CCC(n3c(=O)[nH]c4ccccc43)CC2)c1OC (configuration not stated),32,?,?,2.9µM*,2.3µM*
COc1cccc(NC(=O)c2ccc3c(=O)n4nc(Nc5ccccc5OC)sc4nc3c2)c1,/,/,/,5.8µM*,4.6µM*
CN(C)C(=O)Oc1ccc(OCc2nc3ccccc3[nH]2)cc1,-5,7.3µM*,6.5µM*,9.2µM*,10µM*
CCOC(=O)[C@]12Cc3c(cc(OC)c(OC)c3OC)[C@H]1N(C(C)C)C(=O)c1cc(OC)ccc12,-113*,15µM*,18µM*,9.2µM*,7.3µM*
CCOc1cc(C2NCc3ccccc3-n3cccc32)ccc1O (configuration not stated),-57*,-11%,-6%,23µM*,?
CN1CCC2(CC1)CCN(C(=O)c1ccco1)CC2,/,/,/,15%,-1%
O=C(NCc1ccccc1)c1cccn(Cc2ccccc2)c1=O,14,-2%,0%,?,?
COC(=O)C1=C(c2cc3ccccc3o2)C[C@@H]2CC[C@H]1N2C(=O)NCc1cccc2ccccc12,-15,-1%,-14%,?,16µM*
Cc1ccc(C)c(S(=O)(=O)Nc2ccc3c(c2)CCCN3C(=O)c2cccs2)c1,/,/,/,16µM*,18µM*
CC(C)c1ccc(CNC(=O)c2ccc(N3CCCC3)c(NC(=O)NCc3ccccc3)c2)cc1,/,/,/,15µM*,23µM*
Cc1ccccc1-n1c(/C=C/c2ccccn2)nc2ccccc2c1=O,-53*,-26%,-5%,18µM*,23µM*
